From PubChem BioAssay (NCI)
Compounds without any hit were thinned out: in the full panel of roughly 83,000, 20% have a hit.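 Results are percent growth after 48 hours of single-concentration exposure. 100 means growth as in untreated cells, lower positive values show inhibition; negative values down to -100 show cell death.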 Unmarked numbers belong to inactive results. Active and inactive are the calls of the source. How the source made its calls: active means growth percent below 10; inactive means the rest.

system: MALME-3M melanoma; experiment: NCI-60 one-dose screen, 48 h (100 = growth as untreated, 0 = no growth, -100 = all killed); conditions: 10 µM unless noted

| SMILES | growth |
| --- | --- |
| CSCCC1NC(=O)C(C(C)=Nc2ccccc2)=C1O (stereo not drawn) | 112% |
| CC1(C)C2CCC(O)(C(=O)O)C1C2 (stereo not drawn) | 109% |
| COc1ccc(CCN2COc3c([C@@H](C)CCC=C(C)C)ccc(C)c3C2)cc1OC | 48% |
| COc1ccc(C(=O)C(CN(C)C)c2ccccc2)cc1 (stereo not drawn) | 45% |
| Oc1ccc(CCCCCCc2ccc(O)cc2)cc1 | 92.8% |
| c1ccc(C2=Nc3ccccc3SC2)cc1 | 99.3% |
| O=C(O)c1cn(-c2ccccc2)nc1-c1ccc(O)cc1 | 105% |
| COc1cc(/C=C/C(=O)c2c(C)nc3ccccc3c2C)ccc1OCCCOc1cc2c(cc1OC)C(=O)N1CCC[C@H]1C=N2 | -37.2% (active) |
| COc1ccc(Br)c2ccccc12 | 121% |
| CC(=O)c1cccc(Nc2ncnc3ccc(NC(=O)c4ccco4)cc23)c1 | 97.8% |
| CCN(CC)c1ccc(C(=N)c2ccc(N(C)C)cc2)cc1 | 31.9% |
| CCCCCCCCCCCCCCCCCC1=NC(C)(C)CN1C(C)(C)CO | -58.1% (active) |
| COC(=O)c1ccc(NC(N)=NCCC(C)(C)c2ccc(C(F)(F)F)cc2)nc1 | -30.9% (active) |
| CCCCCCCCCCCC1=NC(C)(C)CN1C(C)(C)CO | 62.7% |
| CO[C@@]12[C@@H]3NC3CN1C1=C(C(=O)C(N)=C(C)C1=O)[C@@H]2COC(N)=O (stereo partly drawn) | -12% (active) |
| Cc1cc(NC(=O)c2ccc(N)cc2)ccc1N=Nc1ccc2cc(S(=O)(=O)O)cc(S(=O)(=O)O)c2c1 | 116% |
| CCCCCCCCCCCCCCCC1=NCC[N+]1(CCO)CCO | 108% |
| CC1CN(CCCOC(=O)Nc2ccc(Cl)cc2)CCN1C(C)(C)C (stereo not drawn) | 102% |
| O=c1c2sc3ccccc3c2nnn1-c1ccc(F)c(Cl)c1 | 58% |
| Clc1ccccc1Nc1nnc(-c2ccncc2)s1 | 109% |
| COc1cc2c(cc1I)-c1c(cc(OC)c(OC)c1OC)CC[C@@H]2NC(C)=O | 72.4% |
| COC(=O)c1cc(Cl)cc([N+](=O)[O-])c1O | 114% |
| CCN(CC)c1ccc2nc3c4ccccc4c(=O)cc-3n(-c3ccccc3)c2c1 | -32.3% (active) |
